Shown are actives, neighbours in structure and some others; about 0.4% of the full set was active somewhere.
FMDV RLuc = Primary qHTS Assay for Foot and Mouth Disease Virus Antivirals against NCGC Sytravon and CBC Compound Libraries: Renilla Luciferase Signal; FMDV replicon cells, Renilla luciferase signal; Potency, µM (series often up to 57.5 µM), for the others: at the top dose activity change, negative = inhibition, most hits filed as inhibitors; 0.32% of 120,000 active; AID 1745857, 2022; note: nearly all actives have a fitted effect of over 55% in size
FMDV antiviral = Primary qHTS Assay for Foot and Mouth Disease Virus Antivirals against NCGC Sytravon and CBC Compound Libraries: Firefly Luciferase Signal; FMDV antiviral cell assay, firefly luciferase signal; Potency, µM (top dose mostly 57.5 µM), for inactives: at the top dose activity change, negative = inhibition, usual class: inhibitors; 0.23% of 120,000 active; note: nearly all actives have a fitted effect of over 60% in size
Numbers without * were called inactive; ? = inconclusive; [ ] = remark or other dose. Calls come from the whole dose curve. % is set by controls: 0 for no effect and ±100 for the full control effect; potency is the fitted concentration of half-maximal effect.

SMILES	FMDV RLuc	FMDV antiviral
O=C(Nc1ccc(N2CCN(Cc3ccccc3)CC2)cc1)c1cnc2ccccc2n1	7.94µM*	?
CN(C)S(=O)(=O)c1ccc(C(=O)OCc2csc(-c3ccccc3)n2)cc1	0.1%	16.5%
Cn1c(SCc2nc(-c3ccc(C(F)(F)F)cc3)no2)nc2ccsc2c1=O	17.8µM*	22.4µM*
COc1ccc(NC(=O)c2ccc(NC(=O)N3CCSc4ncccc43)cc2)cc1	5.3%	2.5%
CC#CC[N+](C)(C)CCCCCCCCCCCC	?	12.6µM*
O=C(c1ccc(N2CCCN(Cc3ccccc3)C2=O)cc1)N1CCN(c2ccccc2)CC1	-13.7%	?
CCCCCCC[N+](CC)(CC)CCCCc1ccc(Cl)cc1	7.94µM*	?
O=C(C1CCC(CNS(=O)(=O)c2cccs2)CC1)N1CCN(c2ccc(Cl)cc2)CC1 (stereo not drawn)	4.47µM*	?
CNC(=O)c1ccccc1OCc1coc(-c2ccc(OC)cc2)n1	?	-11.2%
Cc1ccc(-c2nc(C#N)c(N3CCN(C)CC3)o2)cc1	-0.8%	0.0%
O=c1c2c(-c3ccc(Br)cc3)csc2ncn1-c1ccccc1	-1.9%	1.3%
Cc1cc(C)nc(NS(=O)(=O)c2ccc(NC(=O)c3nc(SC(C)C)ncc3Cl)cc2)n1	11.2µM*	-9.1%
CC(Sc1nnc(Nc2ccccc2)s1)C(=O)N(C)c1ccccc1 (stereo not drawn)	21.4%	19.4%
CC(C)(C)c1cc(-c2nc3ccccc3[nH]2)n[nH]1	7.9%	2.82µM*
CCCCOc1ccc(C(=O)NCCc2csc(-c3ccc(OC)cc3)n2)cc1	11.2µM*	12.6µM*
CCS(=O)(=O)N1CCC(C(=O)N2CCN(c3cc(Cl)ccc3C)CC2)CC1	-25.1%	-19.2%
CN(Cc1ccsc1)C(=O)CSc1nnc(COc2ccc(Cl)cc2)n1C	9.2%	6.6%
COc1ccc2[nH]c(C)c(CCNCc3ccc(C(F)(F)F)cc3)c2c1	4.47µM*	?
COC(=O)C1(NC(=O)COc2cccc(F)c2)CCCCC1	12.0%	2.4%
CC(=O)NC(C)c1ccc(C(=O)CSc2cc(Cl)ccc2Cl)cc1 (stereo not drawn)	8.6%	13.7%
CCOC(=O)C(C(=O)OCC)=C(C(=O)OCC)C(=O)OCC	7.8%	3.0%
C[C@H]1O[C@@H](O[C@H]2CC[C@@]3(C)[C@H](CC[C@@H]4[C@@H]3C[C@@H](O)[C@]3(C)[C@@H](C5=CC(=O)OC5)CC[C@]43O)C2)C[C@H](O)[C@@H]1O[C@H]1C[C@H](O)[C@H](O[C@H]2C[C@H](O)[C@H](O[C@@H]3O[C@H](CO)[C@@H](O)[C@H](O)[C@H]3O)[C@@H](C)O2)[C@@H](C)O1	-77.8%	-79.6%[11.5 µM]
COc1ccc(-c2nc3c(s2)CN(C(C(=O)O)c2c[nH]c4ccc(CO)cc24)CC3)cc1 (stereo not drawn)	-1.5%	-32.2%
Cc1cc(C)cc(NC(=O)C2CCCN2S(=O)(=O)c2ccc3c(c2)CCCC(=O)N3)c1 (stereo not drawn)	?	-29.5%
CC(=O)c1c(C)[nH]c(C(=O)C(C)N(C)Cc2cccc(F)c2)c1C (stereo not drawn)	3.98µM*	?
SMILES	FMDV RLuc	FMDV antiviral
CCN(CC)c1cc(C)nc(Nc2ccc(NC(=O)CCCc3ccccc3)cc2)n1	31.6µM*	?
COc1ccc(CCNCc2ccc(Br)cc2)cc1	12.6µM*	0.0%
CCOc1ccc(C(=O)Nc2ccc3c(c2)N(C(C)=O)CCC3)cc1OCC	3.7%	?
Brc1ccc(-c2csc3ncnc(Sc4nnc(C5CC5)o4)c23)cc1	?	25.1µM*
O=C(Nc1cccc(Cl)c1)c1nc2ccccc2nc1N1CCCC1	3.2%	-3.8%
COc1ccc2nc(/C(C#N)=C/c3ccccc3Sc3ccccc3)[nH]c2c1	-27.3%	?
Cc1nc(-c2ccc(CCNC(=O)c3nccnc3N)s2)cs1	?	26.4%
O=C(CSc1nc(Cl)nc2nc[nH]c12)Nc1cccc(Cl)c1	8.3%	1.8%
O=C(c1cc2cc(F)ccc2[nH]1)N(Cc1ccco1)Cc1ccco1	67.5%	15.3%
O=[N+]([O-])c1ccc(N/N=C/c2c[nH]c3ccccc23)c(S(=O)(=O)Nc2ccc(Cl)cc2)c1	-92.9%	25.1µM*
Cc1cccc(-c2nnc(SCC(=O)N3CCCCC3)o2)c1	8.9%	130.8%
CN1CCN(c2ccc(NC(=O)c3cnc4ccccc4n3)cc2)CC1	-11.1%	128.2%
CCOC(=O)C1CCCN(C(=O)c2cc3c(Cl)nc4ccccc4c3s2)C1 (stereo not drawn)	-16.8%	6.31µM*
C(#CCN1CCN(CC#CCOCc2ccccc2)CC1)COCc1ccccc1	-3.5%	-6.6%
Cc1ccc(OCC(O)Cn2c(N)nc3c2c(=O)n(C)c(=O)n3C)cc1 (stereo not drawn)	-13.9%	2.8%
CC1=C2C(=O)CC(C)CC2=Nc2ccccc2N1 (stereo not drawn)	2.1%	11.0%
C[C@H]1O[C@@H](O[C@H]2CC[C@]3(C=O)[C@H]4CC[C@]5(C)[C@H](C6=CC(=O)OC6)CC[C@]5(O)[C@@H]4CC[C@]3(O)C2)C[C@H](O)[C@@H]1O	0.251µM*	?
CC(C)(C)c1ccc2c(c1)OCCOCCOc1cc(C(C)(C)C)ccc1OCCOCCO2	17.8µM*	28.2µM*
